# Rows were chosen to be rich in hits. Some 21% of all compounds tested hit in one or more screens of this group.
# Shiga toxin inh: inhibitors of Shiga toxin in Vero cells; Vero cells, Shiga toxin protein synthesis inhibition reporter; inhibition, % at 38.7 µM; hit rate 9.2% among 290,000; AID 2315; in the data active = inhibition mostly above about 28%, no sharp cut-off; inactive = mostly below about 43%
# SARS PLpro yeast: SARS-CoV PLP inhibition in yeast; AID 485353; S. cerevisiae expressing SARS-CoV PLpro, growth rescue; Potency, µM (top dose mostly 32.9 µM), hits mostly activators; hit rate 0.19% among 330,000; calls by dose curve; note: nearly all actives have a fitted effect of over 55% in size
# Pf growth 48h: P. falciparum growth inhibition at 48 hours (one generation). AID 504832. hit rate 5.9% among 310,000. P. falciparum luciferase growth in erythrocytes, 48 h. Potency, µM (highest dose often 28.7 µM), usual class: inhibitors
#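 A one-generation exposure of luciferase-tagged malaria parasites in RPMI 1640/Albumax erythrocyte culture, 37 C and 5% CO2. Inhibition is inferred from decreased luminescence after adding detection reagent.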
# NS1 inh: influenza NS1 inhibition; hit rate 0.4% among 270,000; Potency, µM (series often up to 46.1 µM); calls by dose curve; note: actives are rising curves; nearly all actives have a fitted effect of over 50% in size
#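 Read-out: OD600 growth recovery of NS1-expressing budding yeast. Cells grown overnight at 30C in -URA glucose medium, washed, resuspended and diluted 1:100 in 2% galactose assay medium, pH 6.0. Same strain lacking NS1 served as positive control.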
# Pf growth 96h: P. falciparum growth inhibition at 96 hours; P. falciparum luciferase reporter growth, 96 h; Potency, µM (titrated, usually from 28.7 µM), most hits filed as inhibitors; hit rate 6.9% among 320,000; AID 504834
#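 Erythrocytes infected with luciferase-expressing P. falciparum were dispensed at 2% hematocrit and 0.05% parasitemia (final), then incubated with compounds 96 hours at 37 C in 5% CO2. Luminescence after detection reagent addition reported growth.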
# CHX counter: counter-screen for Shiga toxin inhibitors: cycloheximide protein synthesis inhibition. cell reporter, cycloheximide protein synthesis inhibition counterscreen. max response, %. hit rate 12% among 300,000. AID 2314; in the data active = max response mostly above about 13%, no sharp cut-off; inactive = mostly below about 14%; note: read at 38.3 µM for the half of the compounds with a filed dose
# Numbers stand for hits; i = inactive; ? = inconclusive; nt = no result given; + = active, no number; [ ] = dose if it differs, or a comment. Unless noted, calls come from the whole dose curve; as a rule, active = well fitted inhibition curve with a large enough effect; inconclusive = small, poorly fitted or top-dose-only effect, or another doubt; inactive = no such curve, though single readings can be large or run the other way.
SMILES,Shiga toxin inh,SARS PLpro yeast,Pf growth 48h,NS1 inh,Pf growth 96h,CHX counter
CN1C[C@H](C(=O)N[C@]2(C)O[C@@]3(O)[C@@H]4CCCN4C(=O)[C@H](Cc4ccccc4)N3C2=O)C[C@@H]2c3cccc4[nH]cc(c34)C[C@H]21,nt,nt,7.57µM,nt,?,nt
Cc1cccnc1Nc1nc(-c2ccc(O)c(O)c2)cs1,80,i,nt,?,i,45
Nc1c(Cl)ncnc1N/N=C/c1ccnc2ccccc12,i,i,i,i,i,i
CC(C)c1ccc(/C=C/C(=O)Nc2nc3ccc([N+](=O)[O-])cc3s2)cc1,i,i,?,?,2.33µM,i
O=C(NCCSCc1ccccc1)c1ccc(F)cc1,i,i,?,i,?,i
Cc1ccccc1OCc1nc(-c2ccc(Br)o2)no1,i,i,nt,i,i,i
O=C(N/N=C/c1ccccn1)c1ccc(Cl)cc1,102,i,15µM,i,i,46
CS(=O)(=O)N(CC(=O)N1CCN(Cc2ccc3c(c2)OCO3)CC1)Cc1ccc(Cl)cc1,i,i,nt,i,1.9µM,i
O=C(NC(=S)Nc1nc(-c2cccc3ccccc23)cs1)c1cc2ccccc2o1,i,i,i,i,i,i
O=c1c2ccccc2nc(/C=C/c2ccccc2)n1-c1ccc(O)cc1,i,i,i[0.00184 µM],i,?,i
NNc1nc2c(-c3cccc(C(F)(F)F)c3)nnn2c2ccccc12,53,i,6.6µM,i,i,15
CCc1ccc(OC)c(S(=O)(=O)N2CCN(C(=O)c3ccco3)CC2)c1,i,i,i,i,?,i
Cc1ccccc1OCc1nc(-c2ccccc2)no1,66,i,i,i,nt,39
Oc1oc(-c2ccccc2)nc1C=Nc1cccc2ccccc12,i,i,i,i,i,20
NC(=O)NC(CC(=O)NCCCc1ccccc1)c1ccccc1Cl (centres undefined),i,i,i,nt,i,i
N#Cc1cccc(NC(=O)CC2CCCC2)c1,i,i,i,i,i,i
Oc1oc(-c2ccccc2)nc1/C=N/c1nccs1,+,i,i,i,i,33
C=CCN1c2ccccc2[C@]23C[C@@H](C(=O)OC)N(C(=O)C4CCC4)C2=NC(C(=O)OC)=C(C(=O)OC)[C@H]13,i,i,i,i,i,i
COc1cccc(C2c3c(oc4ccc(Cl)cc4c3=O)C(=O)N2c2cc(C)on2)c1OC (centres undefined),i,?,i,?,8.28µM,i
COCCNC(=O)c1c(N)n(Cc2ccco2)c2nc3ccccc3nc12,i,i,13µM,i,13µM,i
COC(=O)C1=C[C@@H](C(=O)OC)C2C3=C(C(=O)[C@]2(C)NC(=O)c2ccccc2)[C@H](C)n2c(=O)n(-c4ccccc4)c(=O)n2[C@@H]3C1 (some centres undefined),i,nt,nt,nt,nt,i
O=C(N/N=C/c1cccs1)c1cc(-c2ccc(Cl)s2)[nH]n1,i,i,i,i,i,i
FC(F)(F)c1cnc(-c2cnc(-c3ccccn3)nc2)c(Cl)c1,52,i,i,nt,6.6µM,i
O=C(CN1CCN(CCC(=O)Nc2ccccc2F)CC1)Nc1ccc(Cl)cc1,i,i,?,i,i,i
O=S(=O)(NCCc1ccccc1)c1ccc(Br)s1,i,i,i,i,i,i
SMILES,Shiga toxin inh,SARS PLpro yeast,Pf growth 48h,NS1 inh,Pf growth 96h,CHX counter
Cc1cccc(/C=N/NC(=O)c2ccc(NC(=O)c3ccc(F)cc3)cc2)n1,i,i,?,i,i,i
O=C(Nc1ccc(-c2csc(Nc3cccc(C(F)(F)F)c3)n2)cc1)c1cc([N+](=O)[O-])cc(C(F)(F)F)c1,i,i,0.83µM,i,0.47µM,i
Cc1nn(C)c(C)c1NS(=O)(=O)c1cccc(Br)c1,nt,i,i,nt,i,nt
CN(C)S(=O)(=O)NCC1CCCN(Cc2ccc(-c3ccccc3)cc2)C1 (centres undefined),i,i,i,i,i,i
Cc1cn([C@H]2C[C@@H](N=[N+]=[N-])[C@@H](CO)O2)c(=O)[nH]c1=O,nt,nt,nt,i,nt,nt
Oc1ccc(Br)cc1CNc1cnc2ccccc2c1,i,i,?,i,11.7µM,i
COc1ccc(C)cc1S(=O)(=O)N1CCN(C(=O)c2ncoc2-c2cccc(F)c2)CC1,i,i,i,i,0.657µM,i
C=CCN(CC=C)C(=S)NC(=O)c1ccc(OC)cc1,i,i,?,i,i,i
CC1CCCCN1S(=O)(=O)c1ccc(S(=O)(=O)N(Cc2ccccc2)Cc2ccco2)cc1 (centres undefined),i,i,10µM,i,10µM,i
CCCCCCCCC(=O)N/N=C/c1ccccn1,i,i,?,i,i,i
CCN(CC)CCOC(c1ccccc1)c1ccc(C)cc1 (centres undefined),i,i,?,i,?,i
Nc1nc(-c2ccc(Br)s2)c(Br)s1,63,i,i,i,nt,38
CCN(CC)c1ccc(N=CN2CCOCC2)cc1,i,i,?,i,?,i
O=C(CSc1nc(C2CC2)nc2sc3c(c12)CCCC3)NCc1ccco1,i,i,i,i,i,i
COc1ccc(C2NN=C(c3c[nH]c4ccccc34)C2O)cc1 (centres undefined),38,i,?,i,?,36
CCOC(=O)c1nc(C)n(-c2cc(OC)c(Cl)cc2Cl)n1,41,i,i,nt,i,46
O=S(=O)(c1ccc(O)cc1)c1ccc(O)cc1,i,i,i,i,?,i
C=CCn1c(-c2ccc(Cl)cc2)cnc1SC(C)C(=O)NC(N)=O (centres undefined),i,i,i,nt,?,i
O=C(/C=C/c1ccco1)Nc1sc2c(c1C(=O)O)CCC2,52,i,i,i,i,43
Cn1c(SCC(=O)NN2C(=O)NC(C)(c3ccccc3)C2=O)nnc1-c1ccncc1 (centres undefined),nt,i,nt,nt,nt,nt
CCCCN(C)c1nc(-c2ccco2)c2c(c1C#N)CC(C)(C)OC2,i,i,nt,i,2.9µM,i
C#CC[N+](CC)(CC)CC#Cc1cccc(Cl)c1,i,i,10.4µM,i,?,i
CC(C)C[C@@H]1NC(=O)[C@H](Cc2ccc(O)cc2)NC(=O)c2cc([N+](=O)[O-])cc(I)c2NCCC[C@@H](C(N)=O)NC1=O,i,i,?,?,10µM,i
Cc1ccc(Nc2nc(-c3cccnc3)nc3ccccc23)cc1,i,i,15µM,i,i,i
CSc1nnc2n(C)c3c(c(=O)n12)C1(CCCC1)Cc1ccccc1-3,i,?,?,?,10µM,i
SMILES,Shiga toxin inh,SARS PLpro yeast,Pf growth 48h,NS1 inh,Pf growth 96h,CHX counter
O=C1C(Cl)=C(N2CCCCC2)C(=O)N1c1ccccc1,i,i,?,?,?,i
COc1ccc(N2C(=NC(=O)C3CCCO3)SC3CS(=O)(=O)CC32)cc1 (centres undefined),i,i,i,i,i,i
O=c1oc2ccccc2cc1-c1nc(-c2ccccc2)no1,107,i,i,i,i,36
Cc1ccc(S(=O)(=O)NC(C)(C)CSc2ccccn2)cc1,i,i,i,i,i,i
CCN(CC)CCCN(Cc1cc2cc3c(cc2[nH]c1=O)OCO3)C(=S)Nc1ccccc1,i,i,?,i,?,i
Cc1cccc(C)c1NC(=O)CNC(=O)Cc1ccccc1[N+](=O)[O-],i,i,i,i,i,i
CCOCCc1nnc(NC(=O)CS(=O)(=O)c2ccc(C)cc2)s1,i,i,i,i,0.23µM,i
Cc1c(Br)c(C(F)(F)F)nn1CC(=O)NCc1ccccc1,i,i,i,i,i,i
Cn1cnnc1SCC(=O)Nc1ccccc1Oc1ccccc1,i,i,i,nt,i,i
CCNc1ccc(C(=O)O)cc1N,61,i,i,i,i,32
CCCc1nnc(NC(=O)C2CCN(C(=O)c3ccco3)CC2)s1,i,i,?,i,i,i
